Compound activity: PubChem BioAssay, ICCB-Longwood Screening Facility, Harvard Medical School
MenB inh = Mtb MenB enzyme inhibition; P9WNP5; AID 540299; MenB enzyme assay, absorbance read-out; 100,000 compounds, 0.43% hits; inhibition, % (test concentration not listed); in the data active means inhibition above about 21%, passing the limit was not always enough
Polio RdRp inh = inhibitors of poliovirus RNA polymerase binding and polymerization; poliovirus polymerase elongation, fluorescence polarization; stronger effect = lower value; AID 588519; % elongation, % (compound at 16.7 µg/mL); 150,000 compounds, 0.66% hits; P03300; in the data active means % elongation below about 90%
AID504770 = E. coli YBA685 growth inhibition, screen for V. cholerae RctB inhibitors; AID 504770; E. coli YBA685 rctB-dependent plasmid, OD600 growth, 3 h; stronger effect = lower value; z-score (test concentration not listed); 130,000 compounds, 0.27% hits; in the data active means z-score below about -2, passing the limit was not always enough
Mtb MbtI inh = inhibitors of Mycobacterium tuberculosis siderophore enzyme MbtI; inhibition, % (concentration not given with the values); purified MbtI enzyme, fluorescence intensity read-out; 100,000 compounds, 0.89% hits; P9WFX0; in the data active means inhibition mostly above about 56%, no sharp cut-off; inactive means mostly below about 77%
Target sequence (P9WFX0 whole entry, looked up): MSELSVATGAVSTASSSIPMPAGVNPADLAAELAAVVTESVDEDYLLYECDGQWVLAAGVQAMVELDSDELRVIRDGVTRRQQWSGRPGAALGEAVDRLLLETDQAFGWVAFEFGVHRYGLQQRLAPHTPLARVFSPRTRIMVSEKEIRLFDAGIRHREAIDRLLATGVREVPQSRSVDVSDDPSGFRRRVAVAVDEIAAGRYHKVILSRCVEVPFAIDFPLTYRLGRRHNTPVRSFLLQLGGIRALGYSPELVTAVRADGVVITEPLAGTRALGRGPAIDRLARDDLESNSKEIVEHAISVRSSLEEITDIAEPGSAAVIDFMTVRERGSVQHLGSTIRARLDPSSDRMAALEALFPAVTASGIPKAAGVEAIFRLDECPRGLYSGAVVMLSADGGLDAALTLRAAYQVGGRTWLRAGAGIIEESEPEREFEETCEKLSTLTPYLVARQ
Starred values were filed as active, the others as inactive; nt = no result given. Compounds with a hit are over-represented: about 1.5% of the library has one in this group of screens.

SMILES	MenB inh	Polio RdRp inh	AID504770	Mtb MbtI inh
S=c1[nH]ccn1CCc1ccccc1	-15	103	-0.3	nt
CCOc1ccc(N2C(=O)/C(=C/c3cccs3)C(=O)N(c3ccccc3)C2=S)cc1	-22	106	-0.55	73*
Cc1nnc(SCc2ccc(C#N)cc2)n1C1CC1	-7	99	-0.75	-6
CCCc1n[nH]c(=S)s1	-5	87*	-0.3	89*
CCCCNC(=O)CN1CCN(Cc2cccc(OCC)c2OC)CC1	7	88*	0.35	-6
O/N=C\c1ccc(-c2ccc(Cl)cc2)o1	4	100	0	-57
O=c1[nH]nc(Sc2ncn[nH]2)c(=O)[nH]1	-8	98	-0.7	10
COc1ccc(C)cc1NC(=O)CSc1ccc(-c2ccccn2)nn1	nt	81*	nt	nt
Fc1ccc(Cn2[nH]nnc2=S)cc1	-17	96	-0.8	69*
CCOc1ccccc1C(=O)NCCn1ccc2ccccc21	nt	nt	-0.2	nt
Cc1ccc(S(=O)(=O)Nc2ccc(N=NN3CCCCC3)cc2)cc1	-57	100	-6.8*	20
N#Cc1c(-c2ccccc2)cc(-c2ccccc2)nc1SCC(O)CS(=O)(=O)Cc1ccc(Cl)cc1 (stereo not given)	nt	89*	nt	nt
O=C(CSc1nnc(-c2ccco2)c(-c2ccco2)n1)N1c2ccccc2Sc2ccc(Cl)cc21	33*	101	-0.75	44
CC(C)C(NC(=O)c1ccc(F)cc1)C(=O)O (stereo not given)	nt	nt	-0.15	nt
CC(C)CCN1C(=O)C2(NN(CCO)C(=Nc3ccccc3)S2)c2ccccc21 (stereo not given)	-20	105	1.8	102
CC(C)C(=O)Nc1ccc(N2CCN(C(=O)c3ccccc3)CC2)cc1	-32	100	-1.2	-9
COC(=O)N/N=C1/C(=O)c2cccc3cccc1c23	-9	99	0.4	-1
S=C(c1c[nH]c2ccccc12)N1CCCCC1	-21	105	-0.2	79*
CC(C)N(C(=O)CSc1n[nH]c(-c2cccs2)n1)C(C)C	-1	105	-4*	-53
CCc1ccc(Nc2ncnc3sc4c(c23)CCCC4)cc1	nt	103	nt	nt
N#Cc1c2c(c(-c3ccccc3)[nH]c1=S)CCCC2	-22	101	0.35	51*
COc1ccccc1NC(=S)N=Nc1c(O)n(CN2CCN(c3ccccc3)CC2)c2ccccc12	-39	101	0.45	-7
COc1ccc(OCC(=O)Sc2ccc(Cl)cc2)cc1	-20	81*	-0.2	nt
COC(=O)c1ccccc1NC(=O)c1ccoc1C	-3	100	-0.6	-100
CC1=NN(c2ccccc2)C(=O)C1(O)C1C(=O)c2ccccc2C1=O (stereo not given)	-166	29*	2.4	-3
SMILES	MenB inh	Polio RdRp inh	AID504770	Mtb MbtI inh
O=C(CCN1C(=O)/C(=C\C=C\c2ccco2)SC1=S)Nc1ccc(C(=O)O)c(O)c1	-55	nt	0.9	8
Cc1cc(Cl)ccc1OCCSc1nnc(-c2cccs2)o1	nt	10*	nt	nt
CCN(CCCNC(=O)c1cc2c(=O)[nH]c3ccc(C)cc3c2s1)Cc1ccccc1	nt	87*	nt	nt
CN(C)CCCN1C(=O)C(=O)/C(=C(/O)c2ccc(S(=O)(=O)N(C)C)cc2)C1c1ccccc1 (stereo not given)	5	101	-0.05	8
Cc1ccccc1C(=O)Nc1ccc(-c2nc3ccccc3o2)cc1	2	100	0.6	67
Nc1ccc2c(c1)OC1(O)c3ccccc3C(=O)C21O (stereo not given)	-66	101	-0.5	-12
c1ccc2c(OCc3nc4ccccc4[nH]3)cccc2c1	-10	102	-1.2	0
c1ccc(-c2nnc(-c3cccnc3)nc2-c2ccccc2)cc1	0	98	-0.3	-46
COc1ccccc1CNC(=O)CSc1ncc2c(n1)-c1cc(Cl)ccc1N(Cc1ccccc1)S2(=O)=O	nt	-5.0*	nt	nt
CC(C)Cn1cc(NC(=O)N2CCN(c3cccc(Cl)c3)CC2)c2ccccc2c1=O	nt	106	nt	nt
O=C1CCCC(O)=C1N=Nc1ccc(C(=O)O)cc1	-180	76*	1.5	6
CC(C)=NNc1nc(Cl)c(C#N)c(Cl)c1Cl	-3	101	-0.6	61*
CNC(=S)NN1C(C)CCCC1C (stereo not given)	4	100	-0.7	-14
C=CCN(CC=C)C(=O)c1cccc(OC)c1	1	105	0.45	nt
Cc1ccc(-c2n[nH]c(=S)n2C)cc1	1	101	1.6	73
CC(C)(O/N=C(/C(=O)N[C@@H]1C(=O)N2C(C(=O)[O-])=C(C[n+]3ccccc3)CS[C@H]12)c1csc(N)n1)C(=O)O	-5	98	nt	2
CC1CCCCN1C(=O)c1ccccc1NS(=O)(=O)c1ccc(F)cc1 (stereo not given)	41*	101	-0.1	-3
CCc1ccccc1NC(=O)N1CCC(NC(=O)C(C)(C)C)CC1	-31	103	-1.3	-14
FC(F)(F)c1cc(-c2cccc3ccccc23)n[nH]1	nt	nt	2.8	nt
O=S(=O)(NNc1nccc(-c2cccnc2)n1)c1cccc(C(F)(F)F)c1	5	101	-1	55*
NC(=O)C1CCN(CC(O)Cc2ccc3c(c2)OCO3)CC1 (stereo not given)	nt	nt	-0.65	nt
O=c1[nH][nH]c(=S)n1CCc1ccccc1	-13	93	-0.55	68*
O=C1C=CC(=O)C(C2=C3C(=O)N(Cc4ccccc4)CC(=O)N3CCC2)=C1	14	102	-0.55	100*
Cc1ccccc1N1CCN(C(=O)c2c(C)oc3cc4c(C(=O)N5CCN(c6ccccc6C)CC5)c(C)oc4cc23)CC1	0	103	-3.3*	-2
C=CCn1c(C(C)NC(=O)Cc2ccccc2)nc2ccccc21 (stereo not given)	nt	nt	-0.8	nt
SMILES	MenB inh	Polio RdRp inh	AID504770	Mtb MbtI inh
O=C(CCCN1C(=O)C2C3C=CC(C3)C2C1=O)N1CCN(c2ccccc2F)CC1 (stereo not given)	3	99	-0.55	25
CCCN(CCC)C1=C(C(=O)c2ccccc2)N(CC(N)=O)S(=O)(=O)c2ccccc21	10	101	0.65	6
O=C(Nc1cccnc1)c1c(O)c2ccccc2n(Cc2ccccc2)c1=O	-46	104	-0.7	18
COc1cc2c(cc1OC)C(C(=O)NC1CCCCC1)C(c1cccnc1)N(C)C2=O (stereo not given)	-10	101	0.05	5
O=C(C1=Cc2sc3c(c2CS1)CCCC3)N1CCC2(CC1)OCCO2	-15	104	0.55	95*
COc1ccc(/C(N)=N/OC(=O)c2c(-c3ccccc3Cl)noc2C)cc1	-7	103	-0.25	6
Cc1ccc(/C=C2\CC/C(=C\c3ccc(C)o3)C2=O)o1	-74	84	-0.7	99*
CCOC(=O)Cc1csc(NC(=O)c2ccc(Cl)cc2)n1	nt	nt	1.6	nt
CN(C)c1nc(C2CC2)nc2c1nnn2Cc1ccccc1Cl	38*	104	1.9	7
O=C(CCn1c(=O)oc2ccccc21)Sc1ccc(Cl)cc1Cl	2	87*	1	70*
COc1nc(NC(=O)NS(=O)(=O)Nc2cccc3cccnc23)nc(OC)n1	7	79*	0.55	2
O=C1CNC(=O)N1Cc1ccc(F)cc1	34*	99	1.6	1
CCn1c(=O)c2cc(C(=O)N(Cc3ccccc3)C(C)C)sc2c2ccccc21	-10	100	-0.05	38
Cc1cc(C)n(CC(C)O)c(=O)c1C#N (stereo not given)	29	102	-0.25	82
